# Results from PubChem BioAssay (NCATS).
# Values joined by “and” are separate entries in the source; they are usually repeats but may differ in a detail not shown here. Equal values may be shown once. Records with an inconclusive call do not appear. A call without a number means that no potency is given here. Active and inactive are the calls of the source. Unless noted, calls follow the shape of the dose curve; as a rule, active = well fitted curve in the direction sought with a large enough effect; inconclusive = small, poorly fitted or top-dose-only effect, or another doubt; inactive = no such curve, though single readings can be large; an effect the other way counts as inactive or inconclusive.
# Columns and labels:
# [1] = qHTS assay to identify small molecule inhibitors of chordoma cells - UCH-2 (AID 1259356); also: series mostly up to about 46 µM
# [2] = P-glycoprotein substrates identified in KB-8-5-11 adenocarcinoma cell line, qHTS therapeutic library screen (AID 1346987); also: nearly all actives have a fitted effect of over 65% in size; also: potency is read from the fitted curve at half-maximal effect
# Summary of the method: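 Human cervical adenocarcinoma KB-8-5-11 cells, selected in colchicine to over-express P-gp and assayed without it, were exposed for 72 h to titrated compounds. An ATP-based luminescent viability signal gave AC50.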
# [3] = NS1 protein of Zika virus - qHTS assay to identify small molecule inhibitors in human HEK 293 cells (AID 1347053); also: series mostly up to about 46 µM; nearly all actives have a fitted effect of over 55% in size
# Summary of the method: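 TR-FRET signal from two anti-ZIKV NS1 antibodies quantified NS1 in HEK 293 cells 24 h after MR766 infection at MOI = 0.5; compounds were added 1 h before virus. Uninfected cells and infected cells defined the NS1 normalization range.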
# [4] = qHTS of pediatric cancer cell lines to identify multiple opportunities for drug repurposing: Primary screen for TC32 cells (AID 1347089); also: nearly all actives have a fitted effect of over 60% in size; also: potency is read from the fitted curve at half-maximal effect
# Summary of the method: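 Luminescent ATP read-out (CellTiter-Glo) of metabolically active TC32 cells after 48 h exposure. Concentration-response curves came from 11-point (MIPE, 0.78 nM–46 µM) or 8-point (NPC, 0.59 nM–46 µM) primary titrations; follow-up used 11 points.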
# [5] = qHTS of pediatric cancer cell lines to identify multiple opportunities for drug repurposing: Primary screen for DAOY cells (AID 1347090); also: nearly all actives have a fitted effect of over 55% in size; also: potency is read from the fitted curve at half-maximal effect
# Summary of the method: (§1)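 Eight- or eleven-point concentration series, 48 h treatment at 37 degrees C in growth media; readout CellTiter-Glo luminescence. Potency and efficacy were taken from the concentration-response curves.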
# [6] = qHTS of pediatric cancer cell lines to identify multiple opportunities for drug repurposing: Primary screen for A673 cells (AID 1347092); also: nearly all actives have a fitted effect of over 45% in size; also: potency is read from the fitted curve at half-maximal effect
# Summary of the method: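 Cell viability of A673 measured by CellTiter-Glo ATP luminescence after 48 hours compound exposure. Dilution series spanned 0.78 nM to 46 µM (MIPE, 11-point) or 0.59 nM to 46 µM (NPC, 8-point); bortezomib 2.3 uM positive control.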
# [7] = qHTS of pediatric cancer cell lines to identify multiple opportunities for drug repurposing: Primary screen for SJ-GBM2 cells (AID 1347091); also: potency is read from the fitted curve at half-maximal effect
# Summary of the method: as §1
# [8] = Identifying Small Molecule Inhibitors of Pancreatic Cancer Stem Cells (SN12C, Adherent) (AID 1259358);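 also: cell survival measured after 48 h of compound exposure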; also: potency is read from the fitted curve at half-maximal effect
# Summary of the method: (§2)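 Luminescent ATP readout (CellTiter-Glo) quantifies surviving cells after a 48 h drug incubation. Normalization uses DMSO wells as no inhibition and media-only wells as full inhibition; bortezomib served as positive control.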
# [9] = Identifying Small Molecule Inhibitors of Pancreatic Cancer Stem Cells (A278, Adherent) (AID 1259361);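 also: viability read after 48 h compound exposure; nearly all actives have a fitted effect of over 35% in size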
# Summary of the method: as §2
# [10] = P-glycoprotein substrates identified in KB-3-1 adenocarcinoma cell line, qHTS therapeutic library screen (AID 1346986); also: nearly all actives have a fitted effect of over 60% in size;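 also: potency is read from the fitted curve at half-maximal effect; potency is for cytotoxicity meaning loss of cell viability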
# Summary of the method: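 Using luminescence to quantify ATP, parental and P-gp-overexpressing KB cells were compared after 72 h compound titration. KB-8-5-11 was also run with the P-gp inhibitor tariquidar.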
# [11] = Identifying Small Molecule Inhibitors of Pancreatic Cancer Stem Cells (SN12C, Spheroid) (AID 1259360); conditions: Potency: SN12C spheroid viability
# Summary of the method: as §2
# [12] = Natriuretic polypeptide receptor (hNpr1) antagonism - Pilot counterscreen GloSensor control cell line (AID 1347045; calls by dose curve; also: series mostly up to about 38 µM)
# Summary of the method: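 The SNP-driven cGMP luminescence signal (50 uM, 20 min, room temperature) was measured in GloSensor HEK293 control cells. Compounds were tested as a LOPAC titration series and preincubated for 30-50 min.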
# [13] = target: Atrial natriuretic peptide receptor 1 (Homo sapiens) (UniProt P16066); experiment: Natriuretic polypeptide receptor (hNpr1) antagonism - Pilot screen (AID 1347049; calls by dose curve)
# Summary of the method: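 Cells expressing receptor plus cGMP biosensor are seeded and incubated overnight at 37C, then loaded with GloSensor reagent (2% final) at room temperature for 2 h. Library compounds go on for 30 min. A pre-read precedes agonist (hNppA, 0.1 nM final) and a 20-min readout.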
# [14] = target: Atrial natriuretic peptide receptor 2 (Homo sapiens) (UniProt P20594); experiment: Natriuretic polypeptide receptor (hNpr2) antagonism - Pilot subtype selectivity assay (AID 1347050; calls by dose curve)
# Summary of the method: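 Read-out: GloSensor luminescence (CCD imager), baseline vs post-stimulation. HEK293 cells expressing hNpr2; compounds pre-incubated 30-50 min at ambient temperature; hNppC 1 nM final, 20 min.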
# [15] = target: T1, Tyrosine-protein phosphatase non-receptor type substrate 1 (Homo sapiens) + Leukocyte surface antigen CD47 (Homo sapiens) (UniProt P78324+Q08722); experiment: CD47-SIRPalpha protein protein interaction - LANCE assay qHTS validation (AID 1347057; active = well fitted curve in the direction sought with a large enough effect in the signal ratio, with a control signal flat, not every such curve was filed as active; the % refers to the signal ratio; also: series mostly up to about 38 µM)
# Summary of the method: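 Inhibition of soluble CD47/SIRPalpha ectodomain association by titrated compounds, measured as 665/615 nm time-resolved FRET ratio after sequential 30 min room-temperature incubations.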
# [16] = target: T1, Tyrosine-protein phosphatase non-receptor type substrate 1 (Homo sapiens) + Leukocyte surface antigen CD47 (Homo sapiens); experiment: CD47-SIRPalpha protein protein interaction - Alpha assay qHTS validation (AID 1347059);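 also: bead proximity luminescence from CD47 binding SIRPalpha after compound preincubation with SIRPalpha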
# Summary of the method: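 In PBS (pH 7.4) with 0.05% IGEPAL CA-630, compound is preincubated with biotin-Avi-SIRPalpha ectodomain before His-CD47 ectodomain and affinity beads are added. Light-protected room-temperature incubations; AlphaScreen readout.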
# [17] = target: Parathyroid hormone/parathyroid hormone-related peptide receptor (Homo sapiens) (UniProt Q03431); experiment: qHTS for PTHR1 Agonists: Optimization Screen against the NCGC LOPAC library (AID 1347079);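 also: GloSensor cAMP luminescence in HEK-293 GP2 cells expressing human PTHR1 with IBMX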
# Summary of the method: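 Signal increase flags agonism. GP2 cells, derived from HEK-293, express human PTHR1 and a GloSensor cAMP construct.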
# [18] = Identifying Small Molecule Inhibitors of Pancreatic Cancer Stem Cells (A2780, Spheroid) (AID 1259357); conditions: Potency: A2780 spheroid viability;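 also: spheroids pre-formed over 14 days in stem cell medium on hydrogel; compound exposure lasted 48 h before the ATP luminescence read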
# Summary of the method: as §2
# Chain of Parathyroid hormone/parathyroid hormone-related peptide receptor (Homo sapiens) (Q03431 whole entry, looked up): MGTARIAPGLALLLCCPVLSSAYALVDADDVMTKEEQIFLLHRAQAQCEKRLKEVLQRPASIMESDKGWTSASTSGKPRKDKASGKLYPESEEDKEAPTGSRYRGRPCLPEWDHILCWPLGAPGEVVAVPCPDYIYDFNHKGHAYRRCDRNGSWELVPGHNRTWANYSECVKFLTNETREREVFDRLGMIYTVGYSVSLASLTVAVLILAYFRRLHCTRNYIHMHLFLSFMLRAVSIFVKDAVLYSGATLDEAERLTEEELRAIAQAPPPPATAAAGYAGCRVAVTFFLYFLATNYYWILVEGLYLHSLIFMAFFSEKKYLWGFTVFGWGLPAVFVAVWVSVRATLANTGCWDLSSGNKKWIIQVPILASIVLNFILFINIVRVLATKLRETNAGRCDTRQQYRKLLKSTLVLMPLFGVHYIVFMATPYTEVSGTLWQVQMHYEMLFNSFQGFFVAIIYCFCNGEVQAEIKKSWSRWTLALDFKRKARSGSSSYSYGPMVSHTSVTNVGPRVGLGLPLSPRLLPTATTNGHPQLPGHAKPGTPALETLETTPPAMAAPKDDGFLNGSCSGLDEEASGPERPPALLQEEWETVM
# Chain of Atrial natriuretic peptide receptor 2 (Homo sapiens) (P20594 whole entry, looked up): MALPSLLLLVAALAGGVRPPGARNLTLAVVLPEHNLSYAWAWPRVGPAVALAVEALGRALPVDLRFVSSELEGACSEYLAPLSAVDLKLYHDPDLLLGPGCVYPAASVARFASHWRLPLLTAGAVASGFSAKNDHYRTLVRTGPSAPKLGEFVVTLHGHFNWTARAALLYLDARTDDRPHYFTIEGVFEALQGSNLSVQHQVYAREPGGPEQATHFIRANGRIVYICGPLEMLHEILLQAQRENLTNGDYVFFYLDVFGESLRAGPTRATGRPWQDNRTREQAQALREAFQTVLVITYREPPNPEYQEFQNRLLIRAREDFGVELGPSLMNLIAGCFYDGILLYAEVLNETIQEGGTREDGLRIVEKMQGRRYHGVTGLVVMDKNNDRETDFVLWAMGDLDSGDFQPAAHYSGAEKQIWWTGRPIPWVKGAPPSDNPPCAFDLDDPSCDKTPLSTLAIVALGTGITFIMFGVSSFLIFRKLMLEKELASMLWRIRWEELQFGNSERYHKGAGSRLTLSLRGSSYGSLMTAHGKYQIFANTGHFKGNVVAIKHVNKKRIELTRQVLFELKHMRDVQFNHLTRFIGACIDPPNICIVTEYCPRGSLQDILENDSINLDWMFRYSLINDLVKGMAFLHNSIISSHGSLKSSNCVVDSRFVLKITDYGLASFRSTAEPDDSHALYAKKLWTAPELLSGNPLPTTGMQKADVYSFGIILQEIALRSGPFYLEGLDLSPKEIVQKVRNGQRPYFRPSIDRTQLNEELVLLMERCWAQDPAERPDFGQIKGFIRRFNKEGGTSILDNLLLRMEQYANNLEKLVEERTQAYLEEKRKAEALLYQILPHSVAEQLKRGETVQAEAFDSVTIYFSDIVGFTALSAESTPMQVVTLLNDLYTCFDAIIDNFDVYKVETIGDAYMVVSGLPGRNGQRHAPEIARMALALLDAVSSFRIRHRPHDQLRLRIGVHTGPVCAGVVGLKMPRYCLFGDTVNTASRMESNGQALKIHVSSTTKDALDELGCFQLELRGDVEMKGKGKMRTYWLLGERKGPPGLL
# Chain of Atrial natriuretic peptide receptor 1 (Homo sapiens) (P16066 whole entry, looked up): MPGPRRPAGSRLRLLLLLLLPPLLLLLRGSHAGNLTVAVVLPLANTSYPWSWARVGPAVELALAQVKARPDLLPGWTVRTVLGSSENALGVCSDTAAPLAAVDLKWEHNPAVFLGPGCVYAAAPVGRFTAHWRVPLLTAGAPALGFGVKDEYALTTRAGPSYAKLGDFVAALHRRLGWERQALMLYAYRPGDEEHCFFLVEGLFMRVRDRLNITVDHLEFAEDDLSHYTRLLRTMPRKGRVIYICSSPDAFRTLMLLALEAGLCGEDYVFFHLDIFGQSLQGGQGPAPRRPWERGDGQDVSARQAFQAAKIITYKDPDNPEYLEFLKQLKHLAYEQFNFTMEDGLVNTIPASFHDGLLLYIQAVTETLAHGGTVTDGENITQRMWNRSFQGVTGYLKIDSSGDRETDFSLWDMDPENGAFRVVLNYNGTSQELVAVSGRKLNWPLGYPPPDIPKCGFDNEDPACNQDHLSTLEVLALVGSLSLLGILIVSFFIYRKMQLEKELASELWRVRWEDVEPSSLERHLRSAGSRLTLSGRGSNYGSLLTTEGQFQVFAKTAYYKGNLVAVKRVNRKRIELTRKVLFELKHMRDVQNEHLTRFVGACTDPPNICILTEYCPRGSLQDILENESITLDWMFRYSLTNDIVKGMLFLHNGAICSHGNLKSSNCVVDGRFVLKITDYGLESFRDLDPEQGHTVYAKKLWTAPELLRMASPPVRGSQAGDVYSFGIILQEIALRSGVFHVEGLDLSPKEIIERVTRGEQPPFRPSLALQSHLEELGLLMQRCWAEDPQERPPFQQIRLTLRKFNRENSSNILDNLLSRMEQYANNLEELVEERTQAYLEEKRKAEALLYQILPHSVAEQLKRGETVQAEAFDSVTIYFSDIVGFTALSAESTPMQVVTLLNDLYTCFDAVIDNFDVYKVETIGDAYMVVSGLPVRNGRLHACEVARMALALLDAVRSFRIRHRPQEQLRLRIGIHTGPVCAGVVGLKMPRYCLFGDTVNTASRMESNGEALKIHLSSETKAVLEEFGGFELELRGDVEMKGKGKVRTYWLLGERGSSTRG
# T1 sequence (P78324 whole entry, looked up, the tested form may be a part): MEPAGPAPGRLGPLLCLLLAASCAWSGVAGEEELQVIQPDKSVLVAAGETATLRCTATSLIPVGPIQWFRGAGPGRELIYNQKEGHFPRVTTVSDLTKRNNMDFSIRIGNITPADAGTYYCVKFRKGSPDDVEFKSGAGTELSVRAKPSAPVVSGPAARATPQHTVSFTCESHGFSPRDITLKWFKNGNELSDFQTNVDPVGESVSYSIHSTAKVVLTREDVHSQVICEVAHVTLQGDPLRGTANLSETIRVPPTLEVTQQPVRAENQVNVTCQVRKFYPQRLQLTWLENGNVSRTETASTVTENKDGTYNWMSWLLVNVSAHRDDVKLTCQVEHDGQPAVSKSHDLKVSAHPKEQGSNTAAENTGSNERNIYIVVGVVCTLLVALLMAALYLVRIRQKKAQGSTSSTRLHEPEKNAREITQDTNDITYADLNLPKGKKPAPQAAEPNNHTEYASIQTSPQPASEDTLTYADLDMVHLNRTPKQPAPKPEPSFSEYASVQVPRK
# T1 sequence (Q08722 whole entry, looked up, the tested form may be a part): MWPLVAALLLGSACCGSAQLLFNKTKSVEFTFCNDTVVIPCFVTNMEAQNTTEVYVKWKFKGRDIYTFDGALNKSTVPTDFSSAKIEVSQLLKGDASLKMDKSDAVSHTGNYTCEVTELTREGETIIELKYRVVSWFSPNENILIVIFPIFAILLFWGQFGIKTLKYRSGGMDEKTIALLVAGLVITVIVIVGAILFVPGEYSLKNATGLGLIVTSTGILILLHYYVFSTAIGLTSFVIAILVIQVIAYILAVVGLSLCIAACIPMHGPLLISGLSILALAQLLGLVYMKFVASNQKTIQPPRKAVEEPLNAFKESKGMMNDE
compound,measurement,setting,value
Clc1ccc(C(Cn2ccnc2)OCc2ccsc2Cl)c(Cl)c1 (stereo unspecified),Potency,[1],inactive
same,Potency,[2],18.4 µM (active)
same,Potency,[3],inactive
same,Potency,[4],inactive
same,Potency,[5],inactive
same,Potency,[6],23.5 µM (active)
Cc1cccc(CN2CCN(C(c3ccccc3)c3ccc(Cl)cc3)CC2)c1 (stereo unspecified),Potency,[1],inactive
same,Potency,[3],inactive
same,Potency,[4],inactive
same,Potency,[7],inactive
same,Potency,[6],18.7 µM (active)
COc1cc(Nc2c(C#N)cnc3cc(OCCCN4CCN(C)CC4)c(OC)cc23)c(Cl)cc1Cl,Potency,[8],26.4 µM (active)
same,IC50 (viability decrease),[9],23.5 µM (active)
same,Potency,[10],18.4 µM (active)
same,Potency,[2],inactive
same,Potency,[4],23.6 µM (active)
same,Potency,[5],13.3 µM (active) and 23.5 µM (active)
same,Potency,[7],23.7 µM (active)
same,Potency,[6],10.6 µM (active) and 11.8 µM (active)
CCOC(=O)C(C)Oc1cccc2c(=O)n(CC(=O)Nc3ccc4c(c3)OCCO4)ccc12 (stereo unspecified),Potency,[8],inactive
same,Potency,[11],inactive
same,Potency,[10],inactive
same,Potency,[2],inactive
same,Potency,[12],inactive
same,Potency,[13],inactive
same,Potency,[14],inactive
same,Potency,[3],inactive
same,outcome,[15],inactive
same,Potency,[16],inactive
same,outcome,[17],inactive
same,Potency,[4],inactive
same,Potency,[7],inactive
same,Potency,[6],7.43 µM (active)
Cc1ccc(Nc2nccc(N(C)c3ccc4c(C)n(C)nc4c3)n2)cc1S(N)(=O)=O,Potency,[8],18.7 µM (active)
same,Potency,[11],inactive
same,Potency,[2],inactive
same,Potency,[3],inactive
same,Potency,[4],inactive
same,Potency,[7],14.8 µM (active)
same,Potency,[6],inactive
Cc1cccc(C#Cc2ccccc2)n1,Potency,[18],inactive
same,Potency,[8],inactive
same,IC50 (viability decrease),[9],inactive
same,Potency,[2],inactive
same,Potency,[3],inactive
same,outcome,[15],inactive
same,Potency,[16],inactive
same,outcome,[17],inactive
same,Potency,[4],inactive
same,Potency,[5],inactive
same,Potency,[7],inactive
same,Potency,[6],inactive
O=c1ccc2ccc(O)c(O)c2o1,Potency,[10],inactive
same,Potency,[2],inactive
same,Potency,[12],inactive
same,Potency,[13],inactive
same,Potency,[14],inactive
same,Potency,[3],inactive
same,outcome,[15],inactive
same,Potency,[16],inactive
same,outcome,[17],inactive
same,Potency,[4],inactive
same,Potency,[5],7.43 µM (active)
same,Potency,[7],inactive
same,Potency,[6],5.9 µM (active)
CS(=O)(=O)OCCCCOS(C)(=O)=O,Potency,[1],inactive
same,Potency,[2],inactive
same,Potency,[3],inactive
same,Potency,[4],inactive
same,Potency,[5],inactive
same,Potency,[7],inactive
same,Potency,[6],inactive
C[C@@H](N)C1CCC(C(=O)Nc2ccncc2)CC1 (stereo partly specified),Potency,[8],inactive
same,Potency,[11],inactive
same,IC50 (viability decrease),[9],inactive
same,Potency,[2],inactive
same,Potency,[14],inactive
same,Potency,[3],inactive
same,outcome,[15],inactive
same,Potency,[16],inactive
same,outcome,[17],inactive
same,Potency,[4],inactive
same,Potency,[5],inactive
same,Potency,[7],7.43 µM (active)
COc1cc2c(N3CCN(C(=O)Nc4ccc(OC(C)C)cc4)CC3)ncnc2cc1OCCCN1CCCCC1,Potency,[8],inactive
same,Potency,[11],inactive
same,Potency,[2],inactive
same,Potency,[3],inactive
same,Potency,[4],inactive
same,Potency,[5],inactive
same,Potency,[7],inactive
same,Potency,[6],29.6 µM (active)
CC(C)[N+]1(C)[C@@H]2CC[C@H]1CC(OC(=O)C(CO)c1ccccc1)C2 (stereo partly specified),Potency,[1],inactive
same,Potency,[2],inactive
same,Potency,[3],inactive
same,Potency,[4],inactive
same,Potency,[7],inactive
same,Potency,[6],9.35 µM (active)
Clc1ccc(C(Cn2ccnc2)OCc2ccc(Sc3ccccc3)cc2)c(Cl)c1 (stereo unspecified),Potency,[3],inactive
same,Potency,[4],inactive
same,Potency,[5],inactive
same,Potency,[7],inactive
Oc1ccc(-c2nc(-c3ccc(F)cc3)c(-c3ccncc3)[nH]2)cc1,Potency,[10],inactive
same,Potency,[2],inactive
same,Potency,[12],inactive
same,Potency,[14],inactive
same,Potency,[3],inactive
same,outcome,[15],inactive
same,Potency,[16],inactive
same,outcome,[17],inactive
same,Potency,[5],23.5 µM (active)
same,Potency,[6],14.8 µM (active)
Oc1ccc2ccccc2c1SSc1c(O)ccc2ccccc12,Potency,[10],inactive
same,Potency,[2],inactive
same,outcome,[13],inactive; inac
same,Potency,[3],inactive
same,outcome,[15],inactive
same,Potency,[16],inactive
same,outcome,[17],inactive
same,Potency,[4],inactive
same,Potency,[6],18.7 µM (active)
